Assay [1] addresses PGR (gene 5241) (UniProt P06401). Put plainly: TOX21_PR_BLA_Followup_Agonist_ratio: Tox21 HEK293 Progesterone Receptor (PR) Agonism Beta-lactamase Follow-Up Assay, Ratio (AID 2283933). In short, it runs like this:
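Beta-lactamase reporter readout: ratio of cleaved (ch2) to uncleaved (ch1) substrate after 2 h room-temperature loading, following 16 h compound exposure at 37C. Cells were PR-UAS-bla HEK293T in 2% charcoal-stripped FBS medium. Viability was multiplexed by CellTiter-Glo.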

Assay [2] shares this target. The assay is described as follows: TOX21_PR_BLA_Followup_Antagonist_ratio: Tox21 HEK293 Progesterone Receptor (PR) Antagonism Beta-lactamase Follow-Up Assay, Ratio (AID 2283934).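 Note: PR-UAS-bla HEK293T cells stimulated with 1 nM R5020 agonist for 16 hr.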 In short, it runs like this: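 Readout is the blue/green (ch2/ch1) substrate cleavage ratio after 2 hours at room temperature, following 16 hr co-treatment of PR-bla HEK293T cells with compound and 1nM promegestone. Multiplexed CellTiter-Glo viability flags cytotoxicity; DMSO baseline.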

Assay [3] in a line: TOX21_PR_BLA_Followup_Agonist_viability: Viability Assessment in the Tox21 HEK293 Progesterone Receptor (PR) Agonism Beta-lactamase Follow-Up Assay (AID 2283935).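 Note: signal loss means lower viability so actives are cytotoxic.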 In short, it runs like this:
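Run multiplexed with the beta-lactamase FRET read, this endpoint measures ATP by CellTiter-Glo luminescence (30 min, room temperature). PR-UAS-bla HEK293T cells received compound 6 hr after plating and were then incubated 16 hr at 37C in 2% stripped serum.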

Assay [4] can be described thus: TOX21_PR_BLA_Followup_Antagonist_viability: Viability Assessment in the Tox21 HEK293 Progesterone Receptor (PR) Antagonism Beta-lactamase Follow-Up Assay (AID 2283936).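 Note: cells exposed to compound with R5020 agonist for 16 h; hits lower the luminescence signal meaning cytotoxicity.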 In outline: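 PR-UAS-bla HEK293T cells in medium with 2% charcoal-stripped FBS were treated with compounds plus R5020 for 16 hr at 37C. After the beta-lactamase read, CellTiter-Glo was added to the same wells and luminescence read after 30 min at room temperature.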

Assay [5] concerns the target PGR (gene 5241) (UniProt P06401). Put plainly: TOX21_PR_LUC_Followup_Agonist: Tox21 HEK293 Progesterone Receptor (PR) Agonism Luciferase Follow-Up Assay (AID 2283937; active = hit-call score of the fitted dose curve at least 0.9, where 1 is the maximum; inactive = score below 0.9). In short, it runs like this: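 Agonism scored as luciferase induction over DMSO, read by ONE-Glo after 30 min at RT. Compounds were incubated 16 h at 37C on HEK293-PR-A-luc cells (3,000/well, pre-plated 5 h) previously grown 5 days in charcoal-stripped serum.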

Assay [6] has the same target. The assay is described as follows: TOX21_PR_LUC_Followup_Antagonist: Tox21 HEK293 Progesterone Receptor (PR) Antagonism Luciferase Follow-Up Assay (AID 2283938).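 Note: curve fitted upward as signal gain over DMSO baseline despite antagonist label.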 In outline:
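Cells are grown 5 days in charcoal-stripped-FBS assay medium, plated, left 5 h, then dosed with compound and incubated 16 h. ONE-Glo reagent is added and luminescence read after 30 min.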

Assay [7] is described as follows: TOX21_PR_LUC_Followup_Antagonist_viability: Viability Assessment in the Tox21 HEK293 Progesterone Receptor (PR) Antagonism Luciferase Follow-Up Assay (AID 2283940). In outline:
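Viability counter-readout: cellular ATP measured by luciferase luminescence after 16 h compound exposure at 37C of HEK293-PR-A-luc cells, which had been cultured in charcoal-stripped serum and seeded 5 h beforehand.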

Assay [8] in a line: TOX21_PR_LUC_Followup_Agonist_viability: Viability Assessment in the Tox21 HEK293 Progesterone Receptor (PR) Agonism Luciferase Follow-Up Assay (AID 2283941).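 Note: loss of signal means cytotoxicity so actives lower viability.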 In short, it runs like this:
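Cytotoxicity counter-readout in the PR-A luciferase reporter line HEK293, with 16 h compound exposure at 37C after cells were cultured in charcoal-stripped serum. Cellular ATP quantified by CellTiter-Glo luminescence.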

The target in assay [9] is Thyroid hormone receptor alpha (Rattus norvegicus) + Thyroid hormone receptor beta (Rattus norvegicus) (UniProt P18113+P63059). The assay is described as follows: TOX21_TR_LUC_GH3_Antagonist_Followup: Tox21 GH3 Thyroid Hormone Receptor Antagonism Luciferase Follow-Up Assay (AID 2283942). In short, it runs like this:
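Loss of T3-driven (1.0 nM final) reporter activity in GH3 cells was read by ONE-Glo luminescence after 24 h incubation at 37C; 15-point compound series spanned 92 uM to 5nM final, 1,500 cells/well.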

The target in a further assay is THRA (gene 7067) (UniProt P10827). Put plainly: TOX21_TRA_COA_Antagonist_Followup_ratio: Tox21 Thyroid Hormone Receptor alpha Antagonism through Coactivator Recruitment Follow-Up Assay, Ratio (AID 2283953). In short, it runs like this:
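GST-TRα LBD 2.5 nM, BSA 0.10%, + cpd; then FITC-SRC-2 peptide 200 nM + Tb-anti-GST Ab 2 nM. TR-FRET ratio 520/495 nm. Norm: DMSO = 0%, T3 = 100%.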

Another assay concerns the target THRB (gene 7068) (UniProt P10828). The assay is described as follows: TOX21_TRB_COA_Antagonist_Followup_ratio: Tox21 Thyroid Hormone Receptor beta Antagonism through Coactivator Recruitment Follow-Up Assay, Ratio (AID 2283967). In short, it runs like this:
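Coactivator recruitment to the GST-tagged TRb ligand-binding domain (5.0 nM) was read as the 520/495 nm TR-FRET ratio, using 200 nM fluorescein SRC-2 peptide and 2 nM terbium anti-GST. Scaled between DMSO and T3 wells; loss of signal fitted.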

In assay [10] the target is Retinoic acid receptor RXR-alpha (Homo sapiens) (UniProt P19793). The assay is described as follows: TOX21_TR_RXR_BLA_Antagonist_Followup_ratio: Tox21 Thyroid Hormone Receptor beta Retinoid X Receptor alpha (RXRa) Antagonism Beta-lactamase (BLA) Follow-Up Assay, Ratio (AID 2283972). In outline:
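HEK293T RXRa-bla, 2% charcoal-stripped FBS medium, 16 h compound exposure at 37C, qHTS 11 conc x3. CCF4 FRET ratio ch2/ch1 (460:530), DMSO = baseline, loss-of-signal fit.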

Assay [11] can be described thus: TOX21_TR_RXR_BLA_Antagonist_Followup_viability: Viability Assessment in the Tox21 Thyroid Hormone Receptor beta Retinoid X Receptor alpha (RXRa) Antagonism Beta-lactamase (BLA) Follow-Up Assay (AID 2283979). In outline:
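Follow-up compounds (11 concentrations, triplicate) were incubated 16 h at 37C/5% CO2 with HEK293T RXRa-bla cells seeded at 2,500/well in charcoal-stripped-serum medium. ATP content by CellTiter-Glo luminescence gave viability; curves fitted in both directions against DMSO.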

A short description of assay [12]: TOX21_TRB_BLA_Antagonist_Followup_viability: Viability Assessment in the Tox21 Thyroid Hormone Receptor beta Antagonism Beta-lactamase (BLA) Follow-Up Assay (AID 2283961). In short, it runs like this:
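TRβ-bla HEK293T (human TRβ LBD fused to GAL4 DBD), 3,000 cells/well, 2% charcoal-stripped FBS, phenol red-free medium; 18 h compound exposure, 37C; CellTiter-Glo 30 min RT; luminescence, loss-of-signal readout.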

Structures are written as SMILES. Inconclusive results are not listed. The source made the active and inactive calls. Rule for the calls, unless noted: active = hit-call score of the fitted dose curve at least 0.9, where 1 is the maximum; inconclusive = response in the unintended direction; inactive = score below 0.9.

Chain of PGR (gene 5241) (P06401 whole entry, looked up): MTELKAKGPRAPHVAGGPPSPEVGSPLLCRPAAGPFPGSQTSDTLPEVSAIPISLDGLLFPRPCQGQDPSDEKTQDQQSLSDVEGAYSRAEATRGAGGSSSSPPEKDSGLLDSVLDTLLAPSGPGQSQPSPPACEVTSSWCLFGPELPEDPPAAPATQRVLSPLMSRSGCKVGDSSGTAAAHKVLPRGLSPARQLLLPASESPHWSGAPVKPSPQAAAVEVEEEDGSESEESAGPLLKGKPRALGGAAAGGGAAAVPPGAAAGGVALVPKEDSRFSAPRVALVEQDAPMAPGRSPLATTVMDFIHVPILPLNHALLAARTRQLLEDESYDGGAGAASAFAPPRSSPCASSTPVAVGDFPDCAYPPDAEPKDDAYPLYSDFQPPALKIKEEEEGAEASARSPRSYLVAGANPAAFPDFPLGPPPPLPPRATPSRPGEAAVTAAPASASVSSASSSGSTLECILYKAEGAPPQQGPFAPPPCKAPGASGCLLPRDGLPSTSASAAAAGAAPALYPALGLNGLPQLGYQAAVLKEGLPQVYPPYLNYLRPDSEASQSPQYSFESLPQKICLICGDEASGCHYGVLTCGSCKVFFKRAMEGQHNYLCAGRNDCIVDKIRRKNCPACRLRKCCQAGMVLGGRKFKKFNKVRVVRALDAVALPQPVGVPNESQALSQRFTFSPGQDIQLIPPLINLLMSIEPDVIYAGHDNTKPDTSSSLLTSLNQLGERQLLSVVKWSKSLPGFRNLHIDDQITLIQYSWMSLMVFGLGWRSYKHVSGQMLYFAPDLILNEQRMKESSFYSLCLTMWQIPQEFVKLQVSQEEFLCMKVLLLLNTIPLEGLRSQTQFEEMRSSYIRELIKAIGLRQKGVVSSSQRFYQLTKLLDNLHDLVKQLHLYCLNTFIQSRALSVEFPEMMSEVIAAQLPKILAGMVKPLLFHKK
Chain of Retinoic acid receptor RXR-alpha (Homo sapiens) (P19793 whole entry, looked up): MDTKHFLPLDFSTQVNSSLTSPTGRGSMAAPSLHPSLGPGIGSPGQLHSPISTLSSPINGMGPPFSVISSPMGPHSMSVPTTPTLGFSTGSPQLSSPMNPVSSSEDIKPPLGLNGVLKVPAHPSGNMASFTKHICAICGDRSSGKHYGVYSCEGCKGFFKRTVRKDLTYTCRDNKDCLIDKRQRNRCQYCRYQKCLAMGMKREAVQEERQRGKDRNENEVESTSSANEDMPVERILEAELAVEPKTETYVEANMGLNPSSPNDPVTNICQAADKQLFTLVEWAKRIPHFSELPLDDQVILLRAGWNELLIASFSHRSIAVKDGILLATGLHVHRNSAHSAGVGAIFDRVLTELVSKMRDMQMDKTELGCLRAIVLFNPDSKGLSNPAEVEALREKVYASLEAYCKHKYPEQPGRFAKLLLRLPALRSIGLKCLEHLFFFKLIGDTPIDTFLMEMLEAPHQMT
Chain of THRA (gene 7067) (P10827 whole entry, looked up, the tested form may be a part): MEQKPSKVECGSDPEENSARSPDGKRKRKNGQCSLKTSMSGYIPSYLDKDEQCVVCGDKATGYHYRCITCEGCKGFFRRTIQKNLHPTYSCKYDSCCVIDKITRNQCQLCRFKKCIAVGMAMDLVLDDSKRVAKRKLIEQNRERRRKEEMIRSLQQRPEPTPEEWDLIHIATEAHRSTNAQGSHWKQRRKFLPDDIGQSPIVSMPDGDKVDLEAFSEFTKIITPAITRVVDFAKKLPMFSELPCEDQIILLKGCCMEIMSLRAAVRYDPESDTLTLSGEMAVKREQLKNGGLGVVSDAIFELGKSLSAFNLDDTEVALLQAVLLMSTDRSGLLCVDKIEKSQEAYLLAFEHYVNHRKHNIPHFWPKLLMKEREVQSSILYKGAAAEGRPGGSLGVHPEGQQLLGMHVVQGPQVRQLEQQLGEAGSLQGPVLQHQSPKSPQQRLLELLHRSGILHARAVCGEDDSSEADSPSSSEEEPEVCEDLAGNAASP
Chain of THRB (gene 7068) (P10828 whole entry, looked up, the tested form may be a part): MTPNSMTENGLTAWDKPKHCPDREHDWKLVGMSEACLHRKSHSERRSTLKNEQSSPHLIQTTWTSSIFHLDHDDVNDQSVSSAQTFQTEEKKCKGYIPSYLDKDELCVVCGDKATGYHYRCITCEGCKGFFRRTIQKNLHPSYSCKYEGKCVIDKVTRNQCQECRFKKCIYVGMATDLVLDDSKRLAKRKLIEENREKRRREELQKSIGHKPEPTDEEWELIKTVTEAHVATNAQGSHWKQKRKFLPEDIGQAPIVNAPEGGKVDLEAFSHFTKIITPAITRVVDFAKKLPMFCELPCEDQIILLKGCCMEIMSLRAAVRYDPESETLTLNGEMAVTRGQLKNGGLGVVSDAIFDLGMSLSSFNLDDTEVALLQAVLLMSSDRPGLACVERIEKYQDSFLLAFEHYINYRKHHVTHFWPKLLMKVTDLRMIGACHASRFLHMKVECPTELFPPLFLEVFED

`CC(=O)O[C@H]1CC[C@@]2(C)C(=CC[C@@H]3[C@@H]2CC[C@]2(C)C(C(C)=O)=CC[C@@H]32)C1`: the outcome (with PGR (gene 5241) [1]; in [3]; in [4]; with PGR (gene 5241) [5]; in assay [7]; in assay [8]) was inactive. For the same compound, the figures for the AC50 with PGR (gene 5241) [2] and with PGR (gene 5241) [6] were 10 µM (active) and 9.14 µM (active), respectively.

`CCN(CC)CC(=O)OCC(=O)[C@@]1(O)CC[C@H]2[C@@H]3CCC4=CC(=O)CC[C@]4(C)[C@H]3[C@@H](O)C[C@@]21C`: the result (with PGR (gene 5241) [1]; in the assay with PGR (gene 5241) [2]; in assay [3]; in assay [4]; with PGR (gene 5241) [6]; in assay [7]) was inactive. The compound was classed as inactive in assay [8]. In the assay with PGR (gene 5241) [5], the AC50 was 1.47 µM (active).

For `CCCCCCC[N+](CC)(CC)CCCCc1ccc(Cl)cc1`, the result (in assay [9]; in the assay with THRA (gene 7067); with THRB (gene 7068); in assay [10]; in [11]) was inactive.

`O=C1c2ccccc2-c2n[nH]c3cccc1c23`: the outcome (in [9]; in the assay with THRA (gene 7067); in assay [12]; in assay [10]; in assay [11]) was inactive.

The term AC50 denotes the concentration giving half of the maximal activity seen.

The record behind these values is PubChem BioAssay (EPA / NIEHS).
